Laboratory results from PubChem BioAssay.
Several values for one entry are separate records, joined by “and”; a condition that tells them apart may be missing. Equal values may be shown once. Activity calls are given as the source filed them. Unless noted, how the calls were made is not given here.

Tests used:
[1] = compounds altering circadian rhythm period length – cell-based, LOPAC library, luminescence reporter (AID 2774); settings: circadian reporter cells, at 7 µM, actives lie on both sides;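 further: values are relative to mean of DMSO wells on each plate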
[2] = tested on: Hepatitis C virus NS3 helicase; experiment: blockers of NS3h binding to ssDNA – biochemical, fluorescence polarization, LOPAC1280 library, primary screen (AID 687035; in the data active means inhibition above about 37%); settings: Purified HCV NS3 helicase, Cy5-dT15 ssDNA binding fluorescence polarization; stronger effect = higher value; concentration not given here
[3] = compounds altering Cy5-DNA-NS3h complex signal – biochemical, LOPAC1280, artefact control for HCV NS3 helicase inhibitor project (AID 687037); settings: Cy5-DNA-NS3h complex fluorescence interference counterscreen
[4] = tested on: Aerobactin synthetase IucA (Klebsiella pneumoniae); experiment: inhibition of K. pneumoniae IucA enzyme – biochemical, Tocris library, absorbance (AID 1345561); settings: purified IucA enzyme assay, absorbance (OD) read-out; stronger effect = lower value;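 tested at 8 µM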;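 further: 100% = enzyme without compound and 0% = no enzyme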
[5] = viability loss with induced miR-34 in A549 – imaging, A549 dox-inducible miR-34, nuclei and caspase counts, primary screen (AID 1347080;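 active means compounds whose cell count with miR-34 switched on is under 0.7 times the count with it off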); settings: A549 miR-34 inducible, Hoechst nuclei count, 48 h
[6] = blockers of cellular phospholipid synthesis – cell-based, LOPAC library, screen 4, primary screen (AID 1347384); settings: animal cells, phospholipid biosynthesis inhibition screen; at 10 µM
[7] = galactose survival enhancers in mitochondrial complex I cybrids – cell-based, galactose medium, ATP luminescence, primary screen (AID 1645843;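 active means z-score of at least 1.8 in each of two replicates, scored against plate mean and spread of sample wells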;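 further: positive z means more ATP and so rescue of galactose-driven cybrid death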); settings: complex I mutant cybrid cells, 72 h, stronger effect = higher value
[8] = compounds altering viability of human ES cells (AID 493140); settings: human embryonic stem cell survival screen; stronger effect = higher value;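 further: cells exposed to compounds for four days before counting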
[9] = P. berghei load reduction in hepatocytes – cell-based, HepG2, luciferase luminescence, HepG2 viability, primary screen (AID 624349; in the data active means parasite load remaining mostly below about 12%, no sharp cut-off; inactive means mostly above about 10%;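 further: 100% = mean of DMSO negative control wells on the same plate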); settings: P. berghei liver stage in HepG2, luciferase luminescence, concentration not given here; parasite load remaining: stronger effect = lower value; viability: measured here: HepG2 viability without parasites
[10] = MELAS cybrid and Rieske KO viability enhancers – cell-based, MELAS cybrids, Rieske KO mouse fibroblasts, CellTiter-Glo, primary screen (AID 1508586;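 active means mean z-score across replicates of 1.96 or higher in either the MELAS or the Rieske mutant cell line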;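 further: z relative to plate mean and SD of compound and empty wells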); settings: low glucose
[11] = chitosan synthesis blockers in C. neoformans – flow cytometry, Cibacron Brilliant Red staining (AID 1347148); settings: Cryptococcus neoformans chitosan, stronger effect = lower value; at 10 µM unless noted;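 further: compound exposure lasted three days at 37 degrees C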
[12] = stronger effect = lower value, cell number ratio, induced over uninduced
[13] = measured here: relative caspase fold change +Dox/-Dox
[14] = measured here: total cells with miR-34 induction, stronger effect = lower value
[15] = measured here: total cells without miR-34 induction
[16] = MELAS cybrid survival, CellTiter-Glo 48 h, stronger effect = higher value
[17] = Rieske KO mouse fibroblast survival, CellTiter-Glo 72 h

Compound | period change [1] | inhibition [2] | fluorescence ratio (interference) [3] | remaining activity [4] | fold change [5, 12] | fold change [5, 13] | cell count [5, 14] | cell count [5, 15] | outcome [6] | z-score [7] | survival [8] | parasite load remaining [9] | viability [9] | z-score [10, 16] | z-score [10, 17] | fold fluorescence [11]
c1ccc2nc(C3=NCCN3)ccc2c1 | 0.1 h (inactive) | 0% (inactive) | 1 (inactive) | 101% (inactive) | 1.03 (inactive) and 0.931 (inactive) | 1.73 and 0.739 | 9970 and 8800 | 9720 and 9460 | inactive | 0.695 (inactive) and 0.09 (inactive) |  |  |  |  |  | 
O=C(NCCNCC(O)COc1ccc(O)cc1)N1CCOCC1 (stereo not drawn) | -0.145 h (inactive) |  |  | 86.3% (inactive) | 0.933 (inactive) and 0.982 (inactive) and 0.986 (inactive) | 1.12 and 0.678 and 0.984 | 9570 and 9500 and 10300 | 10300 and 9670 and 10400 |  | 1.45 (inactive) and 0.315 (inactive) | 3.92 (inactive) | 67.2% (inactive) and 53.1% (inactive) | 92.7% and 101% | 0.558 (inactive) and 0.821 (inactive) | -0.323 and 0.721 | 
CCCCCCCCc1ccc(-c2ccc(C(=O)O)cc2)cc1 |  | 0% (inactive) | 1 (inactive) | 95.4% (inactive) | 0.939 (inactive) and 0.915 (inactive) | 0.89 and 1.73 | 8400 and 8360 | 8950 and 9140 | inactive | 0.205 (inactive) and -0.145 (inactive) |  |  |  |  |  | 
O=S(=O)(c1ccccc1)N(CC(F)(F)F)c1ccc(C(O)(C(F)(F)F)C(F)(F)F)cc1 |  |  |  | 101% (inactive) | 0.946 (inactive) and 1.36 (inactive) and 0.863 (inactive) | 0.813 and 0.647 and 1.59 | 5490 and 6260 and 4300 | 5810 and 4590 and 4980 |  | -0.605 (inactive) |  |  |  | -0.346 (inactive) | -0.159 | 
Nc1nc2c(cnn2CCc2ccccc2)c2nc(-c3ccco3)nn12 |  | 0% (inactive) | 1 (inactive) | 107% (inactive) | 0.995 (inactive) and 1.05 (inactive) | 1.09 and 1.04 | 10300 and 7560 | 10400 and 7200 | inactive | 0.15 (inactive) and -0.35 (inactive) |  |  |  |  |  | 
CCCCCCC(=O)OC1CC(C)(C)NC(C)(C)C1 |  | -4% (inactive) | 0.9 (inactive) | 97.8% (inactive) | 0.999 (inactive) and 0.934 (inactive) | 0.562 and 1.2 | 9880 and 8660 | 9890 and 9270 | inactive | 0.56 (inactive) and 0.015 (inactive) |  |  |  |  |  | 
CC(C)(C)c1ccc(/C=C/C(=O)Nc2ccc3c(c2)OCCO3)cc1 |  | -1% (inactive) | 1 (inactive) | 109% (inactive) | 1.15 (inactive) and 1.27 (inactive) | 0.847 and 0.54 | 4930 and 3950 | 4270 and 3100 | inactive | -1.38 (inactive) and -0.7 (inactive) |  |  |  |  |  | 
Nc1ccc(-c2nc3ccc(-c4nc5ccc(N)cc5[nH]4)cc3[nH]2)cc1 |  | -5% (inactive) | 0.6 (active) | 107% (inactive) | 1.02 (inactive) and 0.968 (inactive) | 0.586 and 0.928 | 11200 and 10100 | 10900 and 10500 | inactive | 4.82 (active) and 5.54 (active) |  |  |  |  |  | 
Cn1cnc2c(NCc3ccccc3)nc(NCCO)nc21 | 0.235 h (inactive) | -2% (inactive) | 0.9 (inactive) | 120% (inactive) |  |  |  |  | inactive | 0.355 (inactive) and 0.005 (inactive) | 92.8 (inactive) |  |  |  |  | 4.59 [at 167.6 µM] (inactive)
